# In the supplement of paper PMC7695840:
# Where a name gives a salt, the structure may show the parent alone.
# Key:
# [1] = test system: Staphylococcus aureus MW2 delta-mecA (mecA-); experiment: normalized GFP fluorescence (growth of mecA- strain) (fraction of control range); higher = more growth of mecA- strain; conditions: compound concentration: 150 uM; cefoxitin: subinhibitory; fluorescent label: GFP
# Procedure, shortened: (§1)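 In 1536-well plates holding 150 μM compound (1.5% DMSO), a 1:1 mix of pre-induced S. aureus MW2 cells was added at 5 µL/well, in one replicate. One strain carried the gene and DsRed, the other lacked the gene and carried GFP, and the LB held a subinhibitory antibiotic dose chosen daily. Plates stood unshaken for 20 h at 37 °C, 90% humidity, before DsRed (540/590) and GFP (485/520) readings, which were scaled per plate to single-strain control medians, with plates high in untreated ratio and rows above DsRed/GFP 10 dropped.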
# [2] = test system: Staphylococcus aureus MW2 (mecA+); experiment: normalized DsRed fluorescence (growth of mecA+ strain) (fraction of control range); higher = more growth of mecA+ strain; conditions: compound concentration: 150 uM; cefoxitin: subinhibitory; fluorescent label: DsRed
# Procedure, shortened: as §1
Compound,normalized GFP fluorescence [1],normalized DsRed fluorescence [2]
CN(C)CCc1c[nH]c2ccc(C[C@H]3COC(=O)N3)cc12,0.31,0.962
Cn1cnc2c1c(=O)[nH]c(=O)n2C,0.351,0.469
Cc1cc2c(cc1CC(=O)c1sccc1S(=O)(=O)Nc1onc(C)c1Cl)OCO2,0.251,0.293
CC(=O)c1ccc(S(=O)(=O)NC(=O)NC2CCCCC2)cc1,0.35,0.729
CC(=O)NCCCS(=O)(=O)O,0.628,0.742
Nc1ccc(S(=O)(=O)Nc2nccs2)cc1,0.273,1.4
Nc1nc(=O)c2nc(CNc3ccc(C(=O)N[C@@H](CCC(=O)O)C(=O)O)cc3)cnc2[nH]1,0.21,0.831
CN(CCOc1ccc(CC2SC(=O)NC2=O)cc1)c1ccccn1 (centres undefined),0.341,0.876
CC1Cc2ccccc2N1NC(=O)c1ccc(Cl)c(S(N)(=O)=O)c1 (centres undefined),0.39,0.625
CC(=O)O[C@H]1CC[C@@]2(C)C(=CC[C@@H]3[C@@H]2CC[C@]2(C)C(c4cccnc4)=CC[C@@H]32)C1 [Abiraterone Acetate (CB7630)],0.278,0.65
C[C@@H]1C[C@H]2[C@@H]3C[C@H](F)C4=CC(=O)C=C[C@]4(C)[C@@]3(F)[C@@H](O)C[C@]2(C)[C@@]1(O)C(=O)CO,0.766,0.847
CCCNCC(O)COc1ccccc1C(=O)CCc1ccccc1 (centres undefined),0.19,1.05
C[C@H](CS)C(=O)N1CCC[C@H]1C(=O)O,0.232,0.842
CC1(C)[C@@H](O[C@H]2O[C@H](C(=O)O)[C@@H](O)[C@H](O)[C@H]2O[C@@H]2O[C@H](C(=O)O)[C@@H](O)[C@H](O)[C@H]2O)CC[C@]2(C)[C@H]3C(=O)C=C4[C@@H]5C[C@@](C)(C(=O)O)CC[C@]5(C)CC[C@@]4(C)[C@]3(C)CC[C@@H]12 [Glycyrrhizic acid],0.122,1.7
CN1CCC(=C2c3ccccc3CCc3sccc32)CC1 [Pizotifen malate],0.00361,1.4
CCN(CCO)CCCC(C)Nc1ccnc2cc(Cl)ccc12 (centres undefined),0.323,1.33
CCN[C@H]1CN(CCCOC)S(=O)(=O)c2sc(S(N)(=O)=O)cc21,0.268,0.875
CC(C)NCC(O)c1ccc(NS(C)(=O)=O)cc1 (centres undefined),0.417,0.703
Nc1nc2[nH]cnc2c(=S)[nH]1,0.329,1.33
C[N+](C)(C)CCOP(=O)(O)OP(=O)([O-])OC[C@H]1O[C@@H](n2ccc(N)nc2=O)[C@H](O)[C@@H]1O,0.342,0.78
CCCC1O[C@@H]2C[C@H]3[C@@H]4CCC5=CC(=O)C=C[C@]5(C)[C@H]4[C@@H](O)C[C@]3(C)[C@]2(C(=O)CO)O1 (some centres undefined),0.226,1.12
NC(=O)OCC(COC(N)=O)c1ccccc1 [Felbamate],0.382,0.864
O=C(NCCN1CCOCC1)c1ccc(Cl)cc1 [Moclobemide],0.558,0.739
COc1ccc([C@@H]2Sc3ccccc3N(CCN(C)C)C(=O)[C@@H]2OC(C)=O)cc1,0.124,0.612
CS(=O)(=O)OCCCCOS(C)(=O)=O,0.346,0.573
COCCCOc1ccnc(C[S+]([O-])c2nc3ccccc3[nH]2)c1C (centres undefined),0.186,0.865

Compound,normalized GFP fluorescence [1],normalized DsRed fluorescence [2]
CCCC(=O)OCOC(=O)C1=C(C)NC(C)=C(C(=O)OC)C1c1cccc(Cl)c1Cl (centres undefined) [Cleviprex (Clevidipine)],0.13,0.595
COCCOC(=O)C1=C(C)NC(C)=C(C(=O)OC(C)C)C1c1cccc([N+](=O)[O-])c1 (centres undefined),0.032,0.85
CN1CCC(=C2c3ccccc3CC(=O)c3sccc32)CC1 [Ketotifen fumarate (Zaditor)],0.402,0.799
CN1CCOC(c2ccccc2)c2ccccc2C1 (centres undefined),0.242,0.81
C[C@H](Cc1cc2c(c(C(N)=O)c1)N(CCCO)CC2)NCCOc1ccccc1OCC(F)(F)F [Silodosin (Rapaflo)],0.269,1.1
Nc1ncn([C@H]2C[C@H](O)[C@@H](CO)O2)c(=O)n1 [Decitabine],0.242,0.802
CCCc1nc2c(C)cc(-c3nc4ccccc4n3C)cc2n1Cc1ccc(-c2ccccc2C(=O)O)cc1,0.106,0.194
C1CNCCN1,0.806,0.885
CCOC(=O)[C@H](CCc1ccccc1)N[C@H]1CS[C@H](c2cccs2)CN(CC(=O)O)C1=O [Temocapril HCl],0.372,0.936
O=C(NC[C@H]1CN(c2ccc(N3CCOCC3=O)cc2)C(=O)O1)c1ccc(Cl)s1 [Rivaroxaban (Xarelto)],0.0017,0.837
C#C[C@]1(O)CC[C@H]2[C@@H]3CCC4=Cc5oncc5C[C@]4(C)[C@H]3CC[C@@]21C,0.414,0.779
CCCCNC(=O)NS(=O)(=O)c1ccc(C)cc1,0.18,0.588
Nc1ccc(S(=O)(=O)c2ccc(N)cc2)cc1,0.296,0.89
CCCCC(CC)COC(=O)C=Cc1ccc(OC)cc1 (centres undefined),0.289,0.473
Cc1[nH]c2ccccc2c1CCNCc1ccc(/C=C/C(=O)NO)cc1 [Panobinostat],0.228,1.43
Clc1ccc2nsnc2c1NC1=NCCN1 [Tizanidine HCl],0.539,0.515
N#C[C@@H]1CCCN1C(=O)CNC12CC3CC(CC(O)(C3)C1)C2 [Vildagliptin (LAF-237)],0.68,0.519
CC(=O)/N=c1/sc(S(N)(=O)=O)nn1C,0.574,0.53
COC(=O)C1=C(C)NC(C)=C(C(=O)OC(C)C)C1c1cccc2nonc12 (centres undefined),0.00618,1.51
NC12CC3CC(CC(C3)C1)C2,0.453,0.794
Cc1onc(-c2ccccc2)c1-c1ccc(S(N)(=O)=O)cc1 [Valdecoxib],0.291,0.573
CCC[C@H](N[C@@H](C)C(=O)N1[C@H](C(=O)O)C[C@@H]2CCCC[C@@H]21)C(=O)OCC [Perindopril Erbumine (Aceon)],0.225,0.779
Cc1ncc([N+](=O)[O-])n1CC(O)CCl (centres undefined),0.488,0.705
CCN(CCCc1ccccc1)CCCc1ccccc1,0.1,1.17
CC(C)/N=c1\cc2n(-c3ccc(Cl)cc3)c3ccccc3nc-2cc1Nc1ccc(Cl)cc1,0.344,1.15
CC(C)(O)c1ccccc1CC[C@@H](SCC1(CC(=O)O)CC1)c1cccc(/C=C/c2ccc3ccc(Cl)cc3n2)c1,-0.0136,0.632

Compound,normalized GFP fluorescence [1],normalized DsRed fluorescence [2]
CC(=O)N[C@@H](CS)C(=O)O,0.328,0.653
COc1cc2ncnc(Nc3ccc(F)c(Cl)c3)c2cc1NC(=O)/C=C/CN1CCCCC1,0.102,0.557
N#Cc1ccc(C(c2ccc(C#N)cc2)n2cncn2)cc1,0.628,0.758
CC(C)OC(=O)OCOP(=O)(CO[C@H](C)Cn1cnc2c(N)ncnc21)OCOC(=O)OC(C)C [Tenofovir Disoproxil Fumarate],0.238,0.514
Cc1cccc(C)c1OCC(=O)N[C@@H](Cc1ccccc1)[C@@H](O)C[C@H](Cc1ccccc1)NC(=O)[C@H](C(C)C)N1CCCNC1=O [Lopinavir (ABT-378)],0.126,0.671
CN(c1nccc(=O)[nH]1)C1CCN(c2nc3ccccc3n2Cc2ccc(F)cc2)CC1 [Mizolastine (Mizollen)],0.387,0.462
C=CC[N+]1([C@H]2C[C@H]3[C@@H]4CC[C@H]5C[C@H](O)[C@@H](N6CCOCC6)C[C@]5(C)[C@H]4CC[C@]3(C)[C@H]2OC(C)=O)CCCC1,0.279,0.667
Cc1noc(NS(=O)(=O)c2ccc(N)cc2)c1C,0.025,0.437
C[N+]1(C)[C@@H]2CC[C@H]1C[C@@H](OC(=O)C(O)c1ccccc1)C2 (some centres undefined),0.29,0.71
COc1ccc(-c2ccc3cc(C(=O)O)ccc3c2)cc1C12CC3CC(CC(C3)C1)C2,0.582,0.97
Cc1cc(C(C)(C)C)cc(C)c1CC1=NCCN1,0.345,0.52
CN1Cc2c(N)cccc2C(c2ccccc2)C1 (centres undefined),0.359,0.781
C=CC(=O)N1CCC[C@@H](n2nc(-c3ccc(Oc4ccccc4)cc3)c3c(N)ncnc32)C1,0.0101,1.1
N[C@H](C(=O)O)[C@H](O)c1ccc(O)c(O)c1 [Droxidopa (L-DOPS)],-0.00088,1.79
CC(C)NCC(O)COc1ccc(CC(N)=O)cc1 (centres undefined),0.323,0.749
NCC[C@H](O)C(=O)N[C@@H]1C[C@H](N)[C@@H](O[C@H]2O[C@H](CN)[C@@H](O)[C@H](O)[C@H]2O)[C@H](O)[C@H]1O[C@H]1O[C@H](CO)[C@@H](O)[C@H](N)[C@H]1O [Amikacin hydrate],0.412,0.639
C[N+]1(C)[C@@H]2C[C@@H](OC(=O)C(O)(c3cccs3)c3cccs3)C[C@H]1[C@@H]1O[C@@H]12 [Tiotropium Bromide hydrate],0.394,0.674
Cc1ccc(NC(=O)c2ccc(CN3CCN(C)CC3)cc2)cc1Nc1nc(-c2cccnc2)cs1 [Masitinib (AB1010)],0.0914,0.633
O=c1n(CCCN2CCN(c3cccc(Cl)c3)CC2)nc2ccccn12,0.187,1.1
CN(C)CCOC(=O)C(c1ccccc1)C1(O)CCCC1 (centres undefined),0.34,0.757
CC(C)(C)NC[C@H](O)COc1ccccc1C1CCCC1,0.435,0.586
Nc1ccn(C[C@@H](CO)OCP(=O)(O)O)c(=O)n1 [Cidofovir (Vistide)],0.408,0.568
OC(CCN1CCCCC1)(c1ccccc1)C1CC2C=CC1C2 (centres undefined) [Biperiden hydrochloride],0.119,0.714
CCN(CC)CCOc1ccc2c(c1)C(=O)c1cc(OCCN(CC)CC)ccc1-2,0.282,0.512
COc1ccc(C[C@@H]2c3cc(OC)c(OC)cc3CC[N@+]2(C)CCC(=O)OCCCCCOC(=O)CC[N@@+]2(C)CCc3cc(OC)c(OC)cc3[C@H]2Cc2ccc(OC)c(OC)c2)cc1OC [Cisatracurium besylate (Nimbex)],0.62,0.713
